Results: PubChem BioAssay (EPA / NIEHS)
Activity calls are given as the source filed them. Rule for the calls: active = hit-call score of the fitted dose curve at least 0.9, where 1 is the maximum; inactive = score below 0.9.

Legend:
[1] = BSK_CASM3C_SRB: Viability Assessment in the BioMAP Diversity Plus: CASM3C Assay (AID 2283050); conditions: primary human coronary artery smooth muscle cells;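 note: total protein by SRB staining as cytotoxicity measure in parallel cultures; cells exposed to compound for 24 h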
[2] = read-out: Thrombomodulin, THBD (gene 7056); test: BSK_CASM3C_Thrombomodulin: BioMAP Diversity Plus: CASM3C Assay for Thrombomodulin Biomarker Activity (AID 2283051); conditions: primary human coronary artery smooth muscle cells; actives raise or lower the signal;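 note: thrombomodulin protein level measured by ELISA 24 h after dosing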
[3] = read-out: Tissue Factor, F3 (gene 2152); test: BSK_CASM3C_TissueFactor: BioMAP Diversity Plus: CASM3C Assay for Tissue Factor Biomarker Activity (AID 2283052); conditions: primary human coronary artery smooth muscle cells; actives raise or lower the signal;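 note: cell surface tissue factor protein level read by ELISA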
[4] = read-out: Interferon-gamma inducible Protein 10 (IP10), CXCL10 (gene 3627); test: BSK_hDFCGF_IP10: BioMAP Diversity Plus: hDFCGF Assay for Interferon-gamma inducible Protein 10 (IP10) Biomarker Activity (AID 2283053); conditions: primary human foreskin fibroblasts; actives raise or lower the signal
Method in brief: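 Chemical-treated human skin fibroblasts (primary) were sampled at 24 h for IP-10 by ELISA. Both increases and decreases relative to DMSO were scored.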

[5] = read-out: Urokinase-type plasminogen activator receptor (uPAR), PLAUR (gene 5329); test: BSK_CASM3C_uPAR: BioMAP Diversity Plus: CASM3C Assay for Urokinase-type plasminogen activator receptor (uPAR) Biomarker Activity (AID 2283054); conditions: primary human coronary artery smooth muscle cells; actives raise or lower the signal;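 note: cell-surface uPAR protein level quantified by ELISA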
[6] = read-out: Vascular cell adhesion molecule 1 (VCAM1), VCAM1 (gene 7412); test: BSK_CASM3C_VCAM1: BioMAP Diversity Plus: CASM3C Assay for Vascular cell adhesion molecule 1 (VCAM1) Biomarker Activity (AID 2283055); conditions: primary human coronary artery smooth muscle cells; actives raise or lower the signal;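 note: VCAM-1 protein level quantified by ELISA on the cells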
[7] = read-out: Collagen III, COL3A1 (gene 1281); test: BSK_hDFCGF_CollagenIII: BioMAP Diversity Plus: hDFCGF Assay for Collagen III Biomarker Activity (AID 2283056); conditions: primary human foreskin fibroblasts; actives raise or lower the signal
Method in brief: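 ELISA readout of Collagen III in human dermal (foreskin) fibroblasts, taken 24 h post-treatment. Gain or loss relative to DMSO vehicle fitted in both directions.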

[8] = read-out: Epidermal growth factor receptor (EGFR), EGFR (gene 1956); test: BSK_hDFCGF_EGFR: BioMAP Diversity Plus: hDFCGF Assay for Epidermal growth factor receptor (EGFR) Biomarker Activity (AID 2283057); conditions: primary human foreskin fibroblasts; actives raise or lower the signal
Method in brief: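 Cell-based multiplexed assay in primary human foreskin fibroblasts. EGFR is read by ELISA 24 h after treatment and compared with DMSO controls.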

[9] = read-out: Interleukin-8 (IL8), CXCL8 (gene 3576); test: BSK_hDFCGF_IL8: BioMAP Diversity Plus: hDFCGF Assay for Interleukin-8 (IL8) Biomarker Activity (AID 2283058); conditions: primary human foreskin fibroblasts; actives raise or lower the signal
Method in brief: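 IL-8 levels read by ELISA at 24 hours after dosing human skin fibroblast cultures. Parallel SRB staining assessed overt cytotoxicity, and gain or loss of signal was fitted against DMSO control.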

[10] = BSK_hDFCGF_Proliferation: Cell Proliferation Assessment in the BioMAP Diversity Plus: hDFCGF Assay (AID 2283059); conditions: primary human foreskin fibroblasts;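 note: curves fitted for both rise and fall of signal versus DMSO baseline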
Method in brief: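 This proliferation readout used SRB total-protein staining of human foreskin fibroblasts […], normalized to DMSO with bidirectional curve fitting.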

[11] = read-out: Macrophage colony-stimulating factor (MCSF), CSF1 (gene 1435); test: BSK_hDFCGF_MCSF: BioMAP Diversity Plus: hDFCGF Assay for Macrophage colony-stimulating factor (MCSF) Biomarker Activity (AID 2283060); conditions: primary human foreskin fibroblasts; actives raise or lower the signal
Method in brief: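 M-CSF levels read by ELISA at 24 h post-dosing in human skin fibroblasts. Parallel cultures stained with SRB assessed cytotoxicity at the same time point; response fitted in both directions against the DMSO baseline.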

[12] = BSK_hDFCGF_SRB: Viability Assessment in the BioMAP Diversity Plus: hDFCGF Assay (AID 2283061); conditions: primary human foreskin fibroblasts;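 note: cells exposed to compound for 24 h before the read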
Method in brief: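 Viability was read as total protein: after 10% TCA fixation, wells were stained with 0.1% sulforhodamine B and read at 560 nm. Primary human foreskin fibroblasts were dosed for 24 h, with bidirectional fitting versus DMSO.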

[13] = read-out: TIMP metallopeptidase inhibitor 1 (TIMP1), TIMP1 (gene 7076); test: BSK_hDFCGF_TIMP1: BioMAP Diversity Plus: hDFCGF Assay for TIMP metallopeptidase inhibitor 1 (TIMP1) Biomarker Activity (AID 2283062); conditions: primary human foreskin fibroblasts; actives raise or lower the signal
Method in brief: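 TIMP-1 measured by ELISA 24 h after chemical dosing of primary human skin fibroblasts, with gain or loss fitted relative to DMSO. Parallel SRB staining (560 nm) monitored overt cytotoxicity.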

[14] = read-out: Monokine induced gamma interferon (MIG), CXCL9 (gene 4283); test: BSK_hDFCGF_MIG: BioMAP Diversity Plus: hDFCGF Assay for Monokine induced gamma interferon (MIG) Biomarker Activity (AID 2283063); conditions: primary human foreskin fibroblasts; actives raise or lower the signal
Method in brief: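 Human primary foreskin fibroblasts in the hDFCGF system, exposed to test chemical for 24 h; MIG measured by ELISA. Bidirectional curve fitting against DMSO negative control as activity baseline.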

[15] = read-out: Matrix Metallopeptidase 1 (MMP1), MMP1 (gene 4312); test: BSK_hDFCGF_MMP1: BioMAP Diversity Plus: hDFCGF Assay for Matrix Metallopeptidase 1 (MMP1) Biomarker Activity (AID 2283064); conditions: primary human foreskin fibroblasts; actives raise or lower the signal
Method in brief: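 ELISA read-out of MMP1 from human foreskin fibroblasts (primary skin cells), 24 h post-dose. Gain or loss of signal was fitted bidirectionally versus DMSO negative control; cytotoxicity was checked by SRB in parallel cultures.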

[16] = read-out: Vascular cell adhesion molecule 1 (VCAM1), VCAM1 (gene 7412); test: BSK_hDFCGF_VCAM1: BioMAP Diversity Plus: hDFCGF Assay for Vascular cell adhesion molecule 1 (VCAM1) Biomarker Activity (AID 2283065); conditions: primary human foreskin fibroblasts; actives raise or lower the signal
Method in brief: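 ELISA readout of VCAM-1 on human dermal fibroblast primary cultures, 24 h after chemical exposure. Gain or loss of signal fitted in both directions against DMSO baseline.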

[17] = read-out: Plasminogen activator inhibitor-1 (PAI1), SERPINE1 (gene 5054); test: BSK_hDFCGF_PAI1: BioMAP Diversity Plus: hDFCGF Assay for Plasminogen activator inhibitor-1 (PAI1) Biomarker Activity (AID 2283066); conditions: primary human foreskin fibroblasts; actives raise or lower the signal
Method in brief: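 Human skin fibroblast cultures receive chemical for 24 h before PAI-1 is measured by ELISA; signal changes are fitted bidirectionally against DMSO-treated wells.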

[18] = read-out: Intercellular Adhesion Molecule 1 (ICAM1), ICAM1 (gene 3383); test: BSK_KF3CT_ICAM1: BioMAP Diversity Plus: KF3CT Assay for Intercellular Adhesion Molecule 1 (ICAM1) Biomarker Activity (AID 2283067); conditions: primary human keratinocytes with fibroblasts; actives raise or lower the signal
Method in brief: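 Cell-surface ICAM-1 was measured by ELISA 24 h after dosing primary human skin keratinocytes co-cultured with fibroblasts. Parallel SRB staining tracked overt cytotoxicity. Gain or loss of signal was fitted relative to DMSO.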

[19] = BSK_KF3CT_SRB: Viability Assessment in the BioMAP Diversity Plus: KF3CT Assay (AID 2283069); conditions: primary human keratinocytes with fibroblasts;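 note: total protein by sulforhodamine B staining as a cytotoxicity measure; read 24 h after compound addition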
Method in brief: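 SRB read-out at 560 nm (0.1% stain, TCA-fixed cells) gauges overt cytotoxicity in a human skin keratinocyte–fibroblast co-culture 24 h post-dosing. Signal change was fitted bidirectionally relative to DMSO control.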

[20] = read-out: Interferon-gamma inducible Protein 10 (IP10), CXCL10 (gene 3627); test: BSK_KF3CT_IP10: BioMAP Diversity Plus: KF3CT Assay for Interferon-gamma inducible Protein 10 (IP10) Biomarker Activity (AID 2283068); conditions: primary human keratinocytes with fibroblasts; actives raise or lower the signal
Method in brief: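 Signal is secreted/surface IP-10 by ELISA in a human primary skin co-culture of keratinocytes and foreskin fibroblasts, taken 24 h post-dosing; DMSO served as negative control.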

Measured: outcome

CN(C)CCO
not listed: [20]
inactive: all other assays above

Cc1cccc([N+](=O)[O-])c1
inactive: all assays above

N#Cc1ccc(N(CC(N)=O)CC(F)(F)F)cc1C(F)(F)F
inactive: all assays above

CCOCCOC(C)=O
not listed: [20]
inactive: all other assays above

Cc1cc(-c2ccc(N)c(C)c2)ccc1N
not listed: [20]
inactive: all other assays above
